Measurements: ChEMBL document CHEMBL1961873, “Compounds: GSK PKIS; Assays: Nanosyn kinase panel” (2012)
“And” between values parts separate entries of the source, which are not always exact repeats. Equal values may be shown once.

Biological target: Dual specificity mitogen-activated protein kinase kinase 1 (Homo sapiens) (UniProt Q02750);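 note: values reported are mean inhibition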
Conditions: at 1 µM

Chain of Dual specificity mitogen-activated protein kinase kinase 1 (Homo sapiens) (Q02750 whole entry): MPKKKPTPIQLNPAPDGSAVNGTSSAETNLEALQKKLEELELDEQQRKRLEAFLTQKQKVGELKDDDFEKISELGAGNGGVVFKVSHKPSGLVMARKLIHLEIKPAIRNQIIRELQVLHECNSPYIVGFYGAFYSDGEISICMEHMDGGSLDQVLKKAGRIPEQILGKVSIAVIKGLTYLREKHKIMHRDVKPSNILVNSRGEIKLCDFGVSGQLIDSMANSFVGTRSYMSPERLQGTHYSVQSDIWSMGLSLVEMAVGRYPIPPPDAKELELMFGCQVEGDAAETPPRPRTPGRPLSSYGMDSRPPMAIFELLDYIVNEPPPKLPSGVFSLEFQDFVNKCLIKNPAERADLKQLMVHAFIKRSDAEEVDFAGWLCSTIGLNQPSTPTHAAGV

SMILES | inhibition
NS(=O)(=O)c1ccc(N/N=C2\C(=O)Nc3ccc(C(=O)NCc4ccncc4)cc32)cc1 | 57.6%
CCCNc1cccc(-n2ncc3c(N/N=C/c4ccncc4)ncnc32)c1 | 2.07%
c1cnn2ncc(-c3ccnc(NCCCN4CCOCC4)n3)c2c1 | 3.9%
O=C(Nc1n[nH]c2nnc(-c3cccnc3)cc12)C1CC1 | 3.42%
COC(=O)Nc1nc2cc(Oc3ccc(NC(=O)Nc4ccccc4)cc3)ccc2[nH]1 | 2.45%
Fc1ccc(Nc2nccc(-c3c(-c4ccc(C(F)(F)F)cc4)nn4ncccc34)n2)cc1F | 3.88%
CCS(=O)(=O)c1ccc(OC)c(Nc2ncc(-c3cccc(F)c3)o2)c1 | 5%
CN1CCC(C(=O)Nc2n[nH]c3nc(-c4ccc(O)cc4)c(Br)cc23)CC1 | 5.03% and 2.15%
CC1=C(C(=O)Nc2ccc3[nH]nc(C)c3c2)C(c2ccc(C(F)(F)F)cc2)CC(=O)N1 (configuration not stated) | 36.5%
COc1cccc(-n2ncc3c(N/N=C/c4ccc(C(=O)NCCN(C)C)cc4)ncnc32)c1 | 4.04%
N#Cc1ccc2c(-c3ccnc(NC4CC4)n3)c(-c3ccc(F)cc3)nn2c1 | 3.35%
COc1ccc(Nc2ncc(-c3ccccc3)o2)cc1OC | 2.06%
Nc1nccc(-c2c(-c3ccc(F)cc3)ncn2C2CCNCC2)n1 | 1.41% and 5.84%
Cc1cc(O)cc(C)c1/C=C/c1cncc(C(N)=O)c1 | 3.39%
N#Cc1cccc(Nc2ncc(-c3ccccc3)o2)c1 | 2.12%
CC1=C(C(=O)Nc2ccc3[nH]ncc3c2)C(c2ccc(F)cc2)N=C(c2ccc(C(F)(F)F)nc2)N1 (configuration not stated) | 3.43%

SMILES | inhibition
COc1cc2c(cc1Nc1nc(Nc3cccc(F)c3C(N)=O)c3cc[nH]c3n1)N(C(=O)CN1CCN(C(C)C)CC1)CC2 | 4.11%
COc1cc(N2CCN(C(C)C)CC2)ccc1Nc1nc(Nc2cccc(F)c2C(=O)O)c2cc[nH]c2n1 | 2.88%
Cn1c(-c2nonc2N)nc2cnccc21 | 4.45%
Fc1cccc(COc2ccc(Nc3ncncc3C#Cc3ccccc3)cc2Cl)c1 | 4.44%
CN(c1ccc(NC(=O)NCCN2CCOCC2)cc1)c1ccnc(Nc2ccc(CS(C)(=O)=O)cc2)n1 | 7.12%
COc1cc(Nc2ncc(-c3ccccc3)o2)cc(OC)c1 | 3.91%
COC(=O)Nc1nc2ccc(Oc3ccc(NC(=O)Nc4cc(C(F)(F)F)ccc4F)cc3)cc2s1 | 1.52%
c1ccc(-c2n[nH]cc2-c2ccnc(-c3ccc(OCCn4ccnc4)cc3)c2)nc1 | 2.45%
OCCCNc1nccc(-c2c(-c3ccc(F)cc3)nn3cc(C(F)(F)F)ccc23)n1 | 7.22%
O=C(O[C@H]1CN[C@H](C#Cc2cc3ncnc(Nc4ccc5c(ccn5Cc5cc(F)ccc5F)c4)c3s2)C1)N1CCOCC1 | 5.26%
NC(=O)c1ccc2c(-c3ccnc(NCCCO)n3)c(-c3ccc(F)cc3)nn2c1 | 13.2%
FC(F)(F)CNc1nccc(-c2cnn3ncccc23)n1 | 2.41%
CS(=O)(=O)Nc1ccc(-c2cc(-c3ccccc3)cc(C(N)=O)c2N)cc1 | 2.74%
CS(=O)(=O)CCNCc1ccc(-c2ccc3ncnc(Nc4ccc(OCc5cccc(C(F)(F)F)c5)cc4)c3c2)o1 | 5.38%
COc1cccc(Nc2nccc(-c3cnn4ncccc34)n2)c1 | 29.1%

Biological target: Misshapen-like kinase 1 (Homo sapiens) (UniProt Q8N4C8);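 note: mean inhibition value reported, from GSK PKIS kinase profiling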
Sequence (Q8N4C8 whole entry, looked up): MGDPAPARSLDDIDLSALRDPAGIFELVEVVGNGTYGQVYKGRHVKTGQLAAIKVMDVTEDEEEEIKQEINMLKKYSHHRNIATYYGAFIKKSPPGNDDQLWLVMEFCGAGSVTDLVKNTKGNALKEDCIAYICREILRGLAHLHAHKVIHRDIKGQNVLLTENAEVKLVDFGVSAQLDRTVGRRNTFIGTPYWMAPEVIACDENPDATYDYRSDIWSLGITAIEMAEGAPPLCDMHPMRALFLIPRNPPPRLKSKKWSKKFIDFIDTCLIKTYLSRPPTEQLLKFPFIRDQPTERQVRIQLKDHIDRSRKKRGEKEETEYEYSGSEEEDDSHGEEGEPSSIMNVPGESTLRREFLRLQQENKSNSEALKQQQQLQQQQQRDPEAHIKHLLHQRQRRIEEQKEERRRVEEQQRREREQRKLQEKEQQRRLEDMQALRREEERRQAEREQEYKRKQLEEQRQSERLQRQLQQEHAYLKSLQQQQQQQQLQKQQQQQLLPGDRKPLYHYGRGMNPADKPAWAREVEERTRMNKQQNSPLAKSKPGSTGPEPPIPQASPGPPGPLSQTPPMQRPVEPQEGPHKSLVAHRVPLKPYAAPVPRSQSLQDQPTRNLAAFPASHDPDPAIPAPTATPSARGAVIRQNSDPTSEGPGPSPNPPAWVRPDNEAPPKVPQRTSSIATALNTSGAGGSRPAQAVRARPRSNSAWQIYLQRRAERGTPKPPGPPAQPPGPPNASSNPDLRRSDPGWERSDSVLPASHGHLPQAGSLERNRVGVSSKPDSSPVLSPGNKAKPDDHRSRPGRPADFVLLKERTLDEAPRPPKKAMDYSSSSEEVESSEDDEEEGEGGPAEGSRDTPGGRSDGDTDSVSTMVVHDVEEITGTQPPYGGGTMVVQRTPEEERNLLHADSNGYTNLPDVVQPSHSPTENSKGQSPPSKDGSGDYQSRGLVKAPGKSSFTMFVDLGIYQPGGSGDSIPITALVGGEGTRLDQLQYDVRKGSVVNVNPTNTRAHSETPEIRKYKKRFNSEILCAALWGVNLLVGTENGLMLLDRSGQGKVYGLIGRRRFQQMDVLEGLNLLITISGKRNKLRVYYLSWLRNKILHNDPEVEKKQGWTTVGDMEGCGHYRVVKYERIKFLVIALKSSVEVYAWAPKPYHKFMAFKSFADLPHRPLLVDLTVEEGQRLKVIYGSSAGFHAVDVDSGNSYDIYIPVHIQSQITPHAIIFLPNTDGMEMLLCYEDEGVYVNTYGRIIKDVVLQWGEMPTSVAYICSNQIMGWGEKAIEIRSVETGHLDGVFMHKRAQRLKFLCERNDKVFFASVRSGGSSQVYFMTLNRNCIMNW
Conditions: at 0.1 µM

SMILES | inhibition
NS(=O)(=O)c1ccc(N/N=C2\C(=O)Nc3ccc(C(=O)NCc4ccncc4)cc32)cc1 | 9.67%
CCCNc1cccc(-n2ncc3c(N/N=C/c4ccncc4)ncnc32)c1 | 5.44%
c1cnn2ncc(-c3ccnc(NCCCN4CCOCC4)n3)c2c1 | 4.95%
O=C(Nc1n[nH]c2nnc(-c3cccnc3)cc12)C1CC1 | 1.29%
COC(=O)Nc1nc2cc(Oc3ccc(NC(=O)Nc4ccccc4)cc3)ccc2[nH]1 | 5.15%
Fc1ccc(Nc2nccc(-c3c(-c4ccc(C(F)(F)F)cc4)nn4ncccc34)n2)cc1F | 6.5%
CCS(=O)(=O)c1ccc(OC)c(Nc2ncc(-c3cccc(F)c3)o2)c1 | 8.05%
CN1CCC(C(=O)Nc2n[nH]c3nc(-c4ccc(O)cc4)c(Br)cc23)CC1 | 7.75% and 5.32%
CC1=C(C(=O)Nc2ccc3[nH]nc(C)c3c2)C(c2ccc(C(F)(F)F)cc2)CC(=O)N1 (configuration not stated) | 4.68%
COc1cccc(-n2ncc3c(N/N=C/c4ccc(C(=O)NCCN(C)C)cc4)ncnc32)c1 | 23.1%
N#Cc1ccc2c(-c3ccnc(NC4CC4)n3)c(-c3ccc(F)cc3)nn2c1 | 6%
COc1ccc(Nc2ncc(-c3ccccc3)o2)cc1OC | 7.04%
Nc1nccc(-c2c(-c3ccc(F)cc3)ncn2C2CCNCC2)n1 | -0.88% and 2.53%
Cc1cc(O)cc(C)c1/C=C/c1cncc(C(N)=O)c1 | 4.8%
N#Cc1cccc(Nc2ncc(-c3ccccc3)o2)c1 | 5.1%
CC1=C(C(=O)Nc2ccc3[nH]ncc3c2)C(c2ccc(F)cc2)N=C(c2ccc(C(F)(F)F)nc2)N1 (configuration not stated) | 4.22%

SMILES | inhibition
COc1cc2c(cc1Nc1nc(Nc3cccc(F)c3C(N)=O)c3cc[nH]c3n1)N(C(=O)CN1CCN(C(C)C)CC1)CC2 | 3.15%
COc1cc(N2CCN(C(C)C)CC2)ccc1Nc1nc(Nc2cccc(F)c2C(=O)O)c2cc[nH]c2n1 | 4.85%
Cn1c(-c2nonc2N)nc2cnccc21 | 5.83%
Fc1cccc(COc2ccc(Nc3ncncc3C#Cc3ccccc3)cc2Cl)c1 | 7.69%
CN(c1ccc(NC(=O)NCCN2CCOCC2)cc1)c1ccnc(Nc2ccc(CS(C)(=O)=O)cc2)n1 | 3.82%
COc1cc(Nc2ncc(-c3ccccc3)o2)cc(OC)c1 | 8.63%
COC(=O)Nc1nc2ccc(Oc3ccc(NC(=O)Nc4cc(C(F)(F)F)ccc4F)cc3)cc2s1 | 2.27%
c1ccc(-c2n[nH]cc2-c2ccnc(-c3ccc(OCCn4ccnc4)cc3)c2)nc1 | 31.9%
OCCCNc1nccc(-c2c(-c3ccc(F)cc3)nn3cc(C(F)(F)F)ccc23)n1 | 5.07%
O=C(O[C@H]1CN[C@H](C#Cc2cc3ncnc(Nc4ccc5c(ccn5Cc5cc(F)ccc5F)c4)c3s2)C1)N1CCOCC1 | 5.96%
NC(=O)c1ccc2c(-c3ccnc(NCCCO)n3)c(-c3ccc(F)cc3)nn2c1 | 10.1%
FC(F)(F)CNc1nccc(-c2cnn3ncccc23)n1 | 3.42%
CS(=O)(=O)Nc1ccc(-c2cc(-c3ccccc3)cc(C(N)=O)c2N)cc1 | 0.77%
CS(=O)(=O)CCNCc1ccc(-c2ccc3ncnc(Nc4ccc(OCc5cccc(C(F)(F)F)c5)cc4)c3c2)o1 | 5.26%
COc1cccc(Nc2nccc(-c3cnn4ncccc34)n2)c1 | 11.1%
